RMI-FANCM inh – blocks RMI1/RMI2 complex binding to FANCM MM2 peptide | FP signal (polarization) at 33 µM | Fluorescence polarization, RMI core complex with F-MM2 peptide; active compounds read low | 0.58% of 70,000 active; in the data active = FP signal below about 40
* = called active by the depositor; ! = not active in a repeat. This excerpt belongs to a sample that is enriched for hits.

SMILES	RMI-FANCM inh
CCOC(=O)CCC(=O)O[C@H]1[C@H](O[C@@H]2[C@@H](C)[C@H](O[C@H]3C[C@@](C)(OC)[C@@H](O)[C@H](C)O3)[C@@H](C)C(=O)O[C@H](CC)[C@@](C)(O)[C@H](O)[C@@H](C)C(=O)[C@H](C)C[C@@]2(C)O)O[C@H](C)C[C@@H]1N(C)C	-23*
CCOC(=O)c1c(-c2ccccc2)oc2c1cc(OC(=O)c1cc(OC)cc(OC)c1)c1ccccc12	54
CCOC(=O)N1CCc2c(sc(NC(=O)CCS(=O)(=O)c3ccccc3)c2C(N)=O)C1	69
COc1ccc(/C=C(\O)C(=O)O)cc1	62
COc1ccc(OC)c2sc(N(CCCN3CCOCC3)C(=O)C3=COCCO3)nc12	55
O=C(CSc1nccc(-c2cccs2)n1)c1cc(-c2ccc(Cl)c(Cl)c2)no1	12*
COc1ccccc1NC(=O)C(=O)NC1CC1	55
CCCN1CCCc2cc(CCNS(=O)(=O)CC(C)C)ccc21	88
O=c1cc(O)c2cc(Cl)ccc2o1	57
COc1cccc(-n2nnc3c(N4CCN(C(=O)C5CCCCC5)CC4)ncnc32)c1	54
CCS(=O)(=O)c1ccccc1C(=O)Nc1nc(-c2ccc3c(c2)CCCC3)cs1	60
CCOC(=O)c1ccc(N=Cc2ccccn2)cc1	51
O=C(/C=C\c1ccco1)/C=C/c1ccc(-c2ccc(Cl)c(Cl)c2)o1	-11*
CNC(=O)Cc1csc(Nc2ccc(OC(F)(F)F)cc2)n1	61
Cc1cc(C)c(S(=O)(=O)Nc2cc(Cl)c(O)c3ccccc23)cc1C	25*
CCOC(=O)N1CCc2c(sc(N)c2-c2nc3ccccc3s2)C1	76
CC1(C)[C@H]2CC[C@@]1(C)C(=O)C2	65
Cn1nc2c(c1NC(=O)COc1ccccc1)CCC2	63
CC1=CC(C)=NC1=Cc1c(O)[nH]c(=O)[nH]c1=O	59
Cc1ccccc1OCCn1c(C2CCCO2)nc2ccccc21 (stereo not given)	60
O=C(Nc1ccc(Br)cc1)c1cnc2n(c1=O)CCS2	60
N#CC1=C(N)OC(c2ccco2)=C(C#N)C1c1ccco1 (stereo not given)	56
Fc1ccc2nc(Nc3nnc(-c4ccco4)o3)sc2c1	80
CCOc1ccccc1CN1C(=O)C2(SC(NC(C)=O)=NN2C(C)=O)c2cccc(Cl)c21 (stereo not given)	22*
Cc1onc(-c2c(Cl)cccc2Cl)c1C(=O)N[C@@H]1C(=O)N2[C@@H]1SC(C)(C)[C@@H]2C(=O)O	65
SMILES	RMI-FANCM inh
Cc1ccc(C(=O)CSc2nnc3c(n2)[nH]c2ccccc23)cc1	2*
CCC(=O)NCCOc1ccc2nnc(-c3ccccc3)n2n1	68
CC(=C\c1ccccc1)/C=C1/SC(=Nc2ccc(F)cc2)NC1=O	58
COc1ccc(Cl)cc1C(=O)Nc1nc(CN2CCc3ccccc3C2)cs1	81
CC(C)(C)C(=O)C(O)C(C)(C)C (stereo not given)	53
COCCCN1C(=O)/C(=C/N2CCN(c3ccccc3)CC2)SC1=S	98
Cc1ccc(OCC(=O)Nc2cc(-c3ccco3)nn2-c2nc(C)c(C)c(=O)[nH]2)cc1	42
O=[N+]([O-])c1ccc(N/N=C\Cc2nnnn2-c2ccc(-c3ccccc3)cc2)c([N+](=O)[O-])c1	57
COC(=O)c1c(C)[nH]c(C(=O)CN2CCCCCC2)c1C	6*
Cc1ccc(C)c(OCCCC(C)(C)C(=O)O)c1	12*!
N#Cc1ccc(Cl)nn1	65
O=C(N/N=C\c1cc(Cl)cc(Cl)c1O)c1ccncc1	15
COc1ccc(NC(=S)NNC(=O)c2ccc(-c3ccc(Cl)cc3)s2)c(OC)c1	52
Cc1nccc(-c2sc(-c3cccs3)nc2C)n1	55
CCOC(=O)c1sc2nc(NC(=O)c3ccc(S(=O)(=O)N4CCCC(C)C4)cc3)sc2c1C (stereo not given)	55
CC(=O)ON1C(=O)c2cccc3c([N+](=O)[O-])ccc(c23)C1=O	-6*
Cc1[nH]n(C)c(=O)c1N=Nc1ccc2c(c1)COCO2	49
CCN1C(=O)Cc2cc(NC(=O)COc3ccc(Cl)cc3Cl)ccc21	77
Cc1ccc2oc(C(=O)NCCn3c(C)cc4ccccc43)cc2n1	26*
Cc1ccc(C(=O)NCCn2cc(SC(=N)N)c3ccccc32)cc1	73
Cc1ccccc1C(=O)NCCOc1ccc2nnc(-c3ccccc3Cl)n2n1	69
CC(=O)N1CCc2c(sc(NC(=O)c3c(F)cccc3F)c2-c2nc3ccccc3s2)C1	90
CCOC(=O)c1cc(C#N)c(SCC(=O)Nc2ccc(C(C)=O)cc2)[nH]c1=O	55
CC(=O)NC(NC(=S)Nc1ccccc1N1C(=O)c2ccccc2C1=O)C(Cl)(Cl)Cl (stereo not given)	61
O=C(OCc1nc2ccccc2s1)c1nc2ccccc2s1	62
SMILES	RMI-FANCM inh
COc1cc(C(=O)NCC(=O)NNc2ncnc(N)c2[N+](=O)[O-])cc(OC)c1OC	60
O=C(Cn1nc(-c2ccccc2)c2sc(N3CCOCC3)nc2c1=O)NCc1ccccc1Cl	68
C=Cc1ccc(CSc2nccn3nc(-c4ccc(F)cc4)cc23)cc1	34*
CC(=O)Nc1nc(CC(=O)NC(C)c2ccccc2)cs1 (stereo not given)	55
Cc1cc(N/N=C\c2ccc([N+](=O)[O-])s2)nc2c(N)n[nH]c12	51
CN(CCO)S(=O)(=O)c1ccc2c(c1)C(=O)c1ccccc1C2=O	59
O=C1Sc2cccc3cccc1c23	58*

Screening data: PubChem, Small Molecule Screening Facility, UW Madison
